# According to the supplement of paper PMC11001985:
# Unmarked numbers belong to inactive results.
# Compound: C#CCNC(=O)CCSSCCC(=O)NCCc1ccc(C=O)c(C=O)c1
# Test: lysine labeling ratio R10:1 (500 µM / 50 µM probe), SILAC-ABPP in living cells; higher = lower intrinsic lysine reactivity toward the probe, active = 2 or less
# Conditions: HeLa; probe concentrations 500 vs 50 µM
# How it was run: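 Each lysine carries an R value: the filtered median of MS1 peptide ratios of high probe to low probe, with the median then taken over forward and reverse replicates. These came from living SILAC light and heavy HeLa cells in PBS at room temperature labelled with an alkyne-tagged, disulfide-linked lysine probe at 500 µM or 50 µM, in forward and reverse swaps. The lysates were mixed, clicked to biotin-azide, trypsin-digested, captured on neutravidin, released by DTT, alkylated and run by LC-MS/MS on a TIMS-TOF Pro. The highest value allowed is 20.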
# UniProt P11047, sequence (P11047 whole entry): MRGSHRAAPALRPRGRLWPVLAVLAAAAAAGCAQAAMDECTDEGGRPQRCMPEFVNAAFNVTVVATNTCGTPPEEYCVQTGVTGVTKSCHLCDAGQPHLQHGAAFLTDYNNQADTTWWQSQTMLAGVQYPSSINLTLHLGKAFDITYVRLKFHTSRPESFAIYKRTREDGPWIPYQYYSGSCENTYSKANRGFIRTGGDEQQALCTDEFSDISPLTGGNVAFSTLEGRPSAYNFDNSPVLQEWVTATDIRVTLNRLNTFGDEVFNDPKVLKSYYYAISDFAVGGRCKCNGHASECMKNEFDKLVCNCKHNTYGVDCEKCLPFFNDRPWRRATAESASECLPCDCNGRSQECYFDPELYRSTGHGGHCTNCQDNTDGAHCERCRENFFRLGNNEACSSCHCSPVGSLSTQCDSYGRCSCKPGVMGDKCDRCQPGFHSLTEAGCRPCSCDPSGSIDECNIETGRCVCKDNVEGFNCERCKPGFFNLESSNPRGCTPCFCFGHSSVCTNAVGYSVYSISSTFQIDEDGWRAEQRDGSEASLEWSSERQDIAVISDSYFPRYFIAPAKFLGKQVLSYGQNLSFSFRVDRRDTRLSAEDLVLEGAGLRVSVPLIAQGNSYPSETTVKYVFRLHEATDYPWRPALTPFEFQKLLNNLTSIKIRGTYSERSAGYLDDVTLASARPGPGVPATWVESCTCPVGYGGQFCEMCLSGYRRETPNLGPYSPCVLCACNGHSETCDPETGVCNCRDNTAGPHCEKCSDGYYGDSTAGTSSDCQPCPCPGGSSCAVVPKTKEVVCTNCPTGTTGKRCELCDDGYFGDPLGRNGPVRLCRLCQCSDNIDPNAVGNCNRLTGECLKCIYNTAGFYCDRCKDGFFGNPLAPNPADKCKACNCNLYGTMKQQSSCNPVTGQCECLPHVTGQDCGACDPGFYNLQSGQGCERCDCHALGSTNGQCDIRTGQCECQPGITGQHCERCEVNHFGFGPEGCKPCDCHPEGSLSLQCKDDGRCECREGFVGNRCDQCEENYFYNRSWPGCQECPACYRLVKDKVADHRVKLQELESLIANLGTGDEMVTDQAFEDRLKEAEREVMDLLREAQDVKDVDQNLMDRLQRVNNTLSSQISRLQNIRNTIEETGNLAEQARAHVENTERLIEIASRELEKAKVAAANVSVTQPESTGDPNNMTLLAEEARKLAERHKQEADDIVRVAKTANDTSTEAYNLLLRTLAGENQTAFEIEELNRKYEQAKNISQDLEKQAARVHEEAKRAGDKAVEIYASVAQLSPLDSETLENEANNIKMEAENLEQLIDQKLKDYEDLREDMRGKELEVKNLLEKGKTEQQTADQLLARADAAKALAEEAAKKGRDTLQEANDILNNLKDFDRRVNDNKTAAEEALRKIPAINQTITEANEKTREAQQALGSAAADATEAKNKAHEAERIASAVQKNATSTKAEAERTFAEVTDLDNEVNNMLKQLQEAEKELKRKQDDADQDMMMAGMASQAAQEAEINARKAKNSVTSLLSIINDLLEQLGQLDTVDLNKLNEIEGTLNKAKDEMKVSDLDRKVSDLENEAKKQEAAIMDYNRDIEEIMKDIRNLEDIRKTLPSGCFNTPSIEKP
# UniProt P38646, sequence (P38646 whole entry): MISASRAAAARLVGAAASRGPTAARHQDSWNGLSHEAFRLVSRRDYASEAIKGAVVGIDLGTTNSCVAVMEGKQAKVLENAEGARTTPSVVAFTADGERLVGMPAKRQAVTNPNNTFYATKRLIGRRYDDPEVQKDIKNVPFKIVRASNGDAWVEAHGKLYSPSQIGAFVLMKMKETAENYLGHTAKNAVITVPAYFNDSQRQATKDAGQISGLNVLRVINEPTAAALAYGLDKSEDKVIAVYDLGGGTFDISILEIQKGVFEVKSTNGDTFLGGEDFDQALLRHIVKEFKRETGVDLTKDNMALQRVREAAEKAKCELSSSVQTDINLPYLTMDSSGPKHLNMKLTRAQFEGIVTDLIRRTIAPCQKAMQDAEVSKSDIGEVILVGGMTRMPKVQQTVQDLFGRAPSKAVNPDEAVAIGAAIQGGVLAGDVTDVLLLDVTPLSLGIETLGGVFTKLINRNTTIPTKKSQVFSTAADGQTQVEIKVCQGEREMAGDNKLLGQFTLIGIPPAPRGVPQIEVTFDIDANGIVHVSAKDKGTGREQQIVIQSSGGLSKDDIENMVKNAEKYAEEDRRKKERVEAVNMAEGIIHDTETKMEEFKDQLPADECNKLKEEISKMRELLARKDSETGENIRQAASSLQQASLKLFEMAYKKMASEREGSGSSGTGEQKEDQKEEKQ
# UniProt P49368, sequence (P49368 whole entry): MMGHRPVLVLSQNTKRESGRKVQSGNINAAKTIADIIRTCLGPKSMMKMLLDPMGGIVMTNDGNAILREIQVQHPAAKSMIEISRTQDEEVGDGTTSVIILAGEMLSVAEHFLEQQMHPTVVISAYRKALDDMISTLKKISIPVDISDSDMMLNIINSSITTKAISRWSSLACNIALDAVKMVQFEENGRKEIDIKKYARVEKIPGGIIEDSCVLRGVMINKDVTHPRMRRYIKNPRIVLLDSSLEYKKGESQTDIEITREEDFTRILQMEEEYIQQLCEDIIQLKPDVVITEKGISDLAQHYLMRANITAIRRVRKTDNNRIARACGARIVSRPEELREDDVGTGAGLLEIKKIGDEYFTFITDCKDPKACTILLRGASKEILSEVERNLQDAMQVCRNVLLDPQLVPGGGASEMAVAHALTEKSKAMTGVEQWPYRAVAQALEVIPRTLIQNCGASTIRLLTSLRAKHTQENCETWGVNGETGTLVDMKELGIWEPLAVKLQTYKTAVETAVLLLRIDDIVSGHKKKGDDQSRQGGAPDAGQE
# UniProt Q14574, sequence (Q14574 whole entry): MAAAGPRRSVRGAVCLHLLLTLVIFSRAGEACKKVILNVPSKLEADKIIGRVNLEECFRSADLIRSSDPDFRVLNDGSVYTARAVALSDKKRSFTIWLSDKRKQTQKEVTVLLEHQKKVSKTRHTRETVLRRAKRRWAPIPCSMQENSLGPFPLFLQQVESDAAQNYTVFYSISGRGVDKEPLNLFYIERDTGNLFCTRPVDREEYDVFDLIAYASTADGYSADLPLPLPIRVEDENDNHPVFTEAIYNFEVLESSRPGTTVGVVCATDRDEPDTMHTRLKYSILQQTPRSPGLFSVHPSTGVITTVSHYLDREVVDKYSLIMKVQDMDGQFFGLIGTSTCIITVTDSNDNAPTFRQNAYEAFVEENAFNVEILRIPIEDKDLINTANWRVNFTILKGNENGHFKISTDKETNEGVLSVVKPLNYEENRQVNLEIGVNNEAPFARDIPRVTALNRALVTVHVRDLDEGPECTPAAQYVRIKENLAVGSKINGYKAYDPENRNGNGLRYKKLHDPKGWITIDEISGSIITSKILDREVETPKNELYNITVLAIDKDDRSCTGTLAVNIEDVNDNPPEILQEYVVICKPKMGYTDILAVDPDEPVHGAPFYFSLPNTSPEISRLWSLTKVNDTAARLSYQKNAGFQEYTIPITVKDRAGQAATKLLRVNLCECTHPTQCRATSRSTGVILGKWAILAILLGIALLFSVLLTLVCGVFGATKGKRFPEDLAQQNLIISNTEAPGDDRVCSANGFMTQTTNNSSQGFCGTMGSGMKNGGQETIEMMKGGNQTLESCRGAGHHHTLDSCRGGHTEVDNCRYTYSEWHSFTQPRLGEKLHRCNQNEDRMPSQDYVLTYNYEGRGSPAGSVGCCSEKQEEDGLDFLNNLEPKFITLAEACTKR
# UniProt P05787, sequence (P05787 whole entry): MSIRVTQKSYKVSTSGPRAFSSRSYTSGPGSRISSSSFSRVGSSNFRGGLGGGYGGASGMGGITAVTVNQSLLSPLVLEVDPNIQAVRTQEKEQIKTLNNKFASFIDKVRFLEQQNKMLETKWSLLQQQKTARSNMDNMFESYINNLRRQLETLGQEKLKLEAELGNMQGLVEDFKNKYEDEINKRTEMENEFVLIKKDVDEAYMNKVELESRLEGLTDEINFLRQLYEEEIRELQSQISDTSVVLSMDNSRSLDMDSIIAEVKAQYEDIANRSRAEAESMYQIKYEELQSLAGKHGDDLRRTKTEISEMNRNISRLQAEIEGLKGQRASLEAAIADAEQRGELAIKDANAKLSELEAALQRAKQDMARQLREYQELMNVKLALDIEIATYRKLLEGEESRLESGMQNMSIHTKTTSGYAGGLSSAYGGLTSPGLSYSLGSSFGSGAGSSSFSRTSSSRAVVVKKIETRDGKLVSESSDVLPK
row,Target,lysine labeling ratio R10:1
1,TLN1 (lysine site: K1948) (UniProt Q9Y490),0.788 (active)
2,LAMC1 (lysine site: K1584) (UniProt P11047),3.72
3,HSPA9 (lysine site: K625) (UniProt P38646),3.75
4,UniProt P05787 (lysine site: K352),9.16
5,CCT3 (lysine site: K249) (UniProt P49368),1.76 (active)
6,UniProt Q14574 (lysine site: K381),1.61 (active)
